According to the supplement of paper PMC4466140:

B1: unnamed (peptide)
chain: EAEEAAPQLPSRSSA
B2: unnamed (peptide)
chain: APERAVPILPPRNNV

biological target: AgAbp1; assay: SPOT peptide array binding signal intensity (averaged, normalized) (arbitrary units (background-subtracted, floor 0; scale differs between SH3 domains)); higher = stronger binding of the SH3 domain to the peptide
In short: (§1)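 Binding signal is given in arbitrary units that differ between domains and is the normalized, background-subtracted spot intensity averaged across replicates. Each GST-SH3 fusion from one of four yeast species was made in E. coli BL21(DE3), purified on glutathione Sepharose and incubated at 10 μg/ml overnight at 4°C on cellulose-bound synthetic 15-mer peptides in which cysteines were replaced by serines. Detection used anti-GST antibody, an HRP anti-mouse secondary and luminol, followed by imaging and Genespotter quantification.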

Binder	SPOT peptide array binding signal intensity
B1	7

biological target: AgBbc1; assay: as above
In short: as §1

Binder	SPOT peptide array binding signal intensity
B1	≤ 0

biological target: AgBem1-D1; assay: as above
In short: as §1

Binder	SPOT peptide array binding signal intensity
B1	≤ 0

biological target: AgBzz1-D1; assay: as above
In short: as §1

Binder	SPOT peptide array binding signal intensity
B1	8.5

biological target: AgBzz1-D2; assay: as above
In short: as §1

Binder	SPOT peptide array binding signal intensity
B1	8.5

biological target: AgCyk3; assay: as above
In short: as §1

Binder	SPOT peptide array binding signal intensity
B1	≤ 0

biological target: AgFus1; assay: as above
In short: as §1

Binder	SPOT peptide array binding signal intensity
B1	8

biological target: AgHof1; assay: as above
In short: as §1

Binder	SPOT peptide array binding signal intensity
B1	0.5

biological target: AgHse1; assay: as above
In short: as §1

Binder	SPOT peptide array binding signal intensity
B1	3.5

biological target: AgLsb1; assay: as above
In short: as §1

Binder	SPOT peptide array binding signal intensity
B1	16

biological target: AgLsb4; assay: as above
In short: as §1

Binder	SPOT peptide array binding signal intensity
B1	3510

biological target: AgMyo5; assay: as above
In short: as §1

Binder	SPOT peptide array binding signal intensity
B1	≤ 0

biological target: AgNbp2; assay: as above
In short: as §1

Binder	SPOT peptide array binding signal intensity
B1	≤ 0

biological target: AgRvs167; assay: as above
In short: as §1

Binder	SPOT peptide array binding signal intensity
B1	11.3

biological target: AgSho1; assay: as above
In short: as §1

Binder	SPOT peptide array binding signal intensity
B1	≤ 0

biological target: AgSla1-D1-D2; assay: as above
In short: as §1

Binder	SPOT peptide array binding signal intensity
B1	≤ 0

biological target: AgSla1-D3; assay: as above
In short: as §1

Binder	SPOT peptide array binding signal intensity
B1	2

biological target: CaAbp1-D1; assay: as above
In short: as §1

Binder	SPOT peptide array binding signal intensity
B1	≤ 0

biological target: CaAbp1-D2; assay: as above
In short: as §1

Binder	SPOT peptide array binding signal intensity
B1	≤ 0

biological target: CaBbc1; assay: as above
In short: as §1

Binder	SPOT peptide array binding signal intensity
B1	≤ 0

biological target: CaBem1-D1; assay: as above
In short: as §1

Binder	SPOT peptide array binding signal intensity
B1	≤ 0

biological target: CaBzz1-D1; assay: as above
In short: as §1

Binder	SPOT peptide array binding signal intensity
B1	1

biological target: CaBzz1-D2; assay: as above
In short: as §1

Binder	SPOT peptide array binding signal intensity
B1	3.25

biological target: CaCyk3; assay: as above
In short: as §1

Binder	SPOT peptide array binding signal intensity
B1	≤ 0

biological target: CaFus1; assay: as above
In short: as §1

Binder	SPOT peptide array binding signal intensity
B1	5

biological target: CaHof1; assay: as above
In short: as §1

Binder	SPOT peptide array binding signal intensity
B1	0.25

biological target: CaHse1; assay: as above
In short: as §1

Binder	SPOT peptide array binding signal intensity
B1	6.75

biological target: CaLsb1; assay: as above
In short: as §1

Binder	SPOT peptide array binding signal intensity
B1	1.75

biological target: CaLsb4; assay: as above
In short: as §1

Binder	SPOT peptide array binding signal intensity
B1	6000

biological target: CaMyo5; assay: as above
In short: as §1

Binder	SPOT peptide array binding signal intensity
B1	1

biological target: CaNbp2; assay: as above
In short: as §1

Binder	SPOT peptide array binding signal intensity
B1	≤ 0
B2	25

biological target: CaRvs167; assay: as above
In short: as §1

Binder	SPOT peptide array binding signal intensity
B1	340
B2	414

biological target: CaRvs167-3; assay: as above
In short: as §1

Binder	SPOT peptide array binding signal intensity
B1	6.25
B2	≤ 0

biological target: CaSho1; assay: as above
In short: as §1

Binder	SPOT peptide array binding signal intensity
B1	≤ 0
B2	4

biological target: CaSla1-D1-D2; assay: as above
In short: as §1

Binder	SPOT peptide array binding signal intensity
B1	≤ 0
B2	1

biological target: CaSla1-D3; assay: as above
In short: as §1

Binder	SPOT peptide array binding signal intensity
B1	≤ 0
B2	≤ 0

biological target: ScAbp1; assay: as above
In short: as §1

Binder	SPOT peptide array binding signal intensity
B1	6
B2	1.5

biological target: ScBbc1; assay: as above
In short: as §1

Binder	SPOT peptide array binding signal intensity
B1	≤ 0
B2	4.25

biological target: ScBem1-D1; assay: as above
In short: as §1

Binder	SPOT peptide array binding signal intensity
B1	≤ 0
B2	≤ 0

biological target: ScBzz1-D1; assay: as above
In short: as §1

Binder	SPOT peptide array binding signal intensity
B1	9
B2	2.5

biological target: ScBzz1-D2; assay: as above
In short: as §1

Binder	SPOT peptide array binding signal intensity
B1	10
B2	≤ 0

biological target: ScCyk3; assay: as above
In short: as §1

Binder	SPOT peptide array binding signal intensity
B1	1
B2	5

biological target: ScFus1; assay: as above
In short: as §1

Binder	SPOT peptide array binding signal intensity
B1	≤ 0
B2	≤ 0

biological target: ScHof1; assay: as above
In short: as §1

Binder	SPOT peptide array binding signal intensity
B1	4.25
B2	32.5

biological target: ScHse1; assay: as above
In short: as §1

Binder	SPOT peptide array binding signal intensity
B1	≤ 0
B2	≤ 0

biological target: ScLsb1; assay: as above
In short: as §1

Binder	SPOT peptide array binding signal intensity
B1	283
B2	80.2

biological target: ScLsb2; assay: as above
In short: as §1

Binder	SPOT peptide array binding signal intensity
B1	12.5
B2	18

biological target: ScLsb3; assay: as above
In short: as §1

Binder	SPOT peptide array binding signal intensity
B1	7150
B2	4520

biological target: ScLsb4; assay: as above
In short: as §1

Binder	SPOT peptide array binding signal intensity
B1	3370
B2	1710

biological target: ScMyo3; assay: as above
In short: as §1

Binder	SPOT peptide array binding signal intensity
B1	≤ 0
B2	33.5

biological target: ScMyo5; assay: as above
In short: as §1

Binder	SPOT peptide array binding signal intensity
B1	≤ 0
B2	2.75

biological target: ScNbp2; assay: as above
In short: as §1

Binder	SPOT peptide array binding signal intensity
B1	≤ 0
B2	6

biological target: ScPex13; assay: as above
In short: as §1

Binder	SPOT peptide array binding signal intensity
B1	128
B2	789

biological target: ScRvs167; assay: as above
In short: as §1

Binder	SPOT peptide array binding signal intensity
B1	1500
B2	966

biological target: ScSho1; assay: as above
In short: as §1

Binder	SPOT peptide array binding signal intensity
B1	≤ 0
B2	91.5

biological target: ScSla1-D1-D2; assay: as above
In short: as §1

Binder	SPOT peptide array binding signal intensity
B1	7
B2	34.5

biological target: ScSla1-D3; assay: as above
In short: as §1

Binder	SPOT peptide array binding signal intensity
B1	0.75
B2	1

biological target: SpAbp1-D1; assay: as above
In short: as §1

Binder	SPOT peptide array binding signal intensity
B1	≤ 0
B2	5.5

biological target: SpBbc1; assay: as above
In short: as §1

Binder	SPOT peptide array binding signal intensity
B1	≤ 0
B2	0.5

biological target: SpBzz1-D1; assay: as above
In short: as §1

Binder	SPOT peptide array binding signal intensity
B1	≤ 0
B2	81

biological target: SpBzz1-D2; assay: as above
In short: as §1

Binder	SPOT peptide array binding signal intensity
B1	≤ 0
B2	≤ 0

biological target: SpCyk3; assay: as above
In short: as §1

Binder	SPOT peptide array binding signal intensity
B1	1
B2	13

biological target: SpHof1; assay: as above
In short: as §1

Binder	SPOT peptide array binding signal intensity
B1	0.5
B2	3

biological target: SpHof1-2; assay: as above
In short: as §1

Binder	SPOT peptide array binding signal intensity
B1	3.5
B2	8

biological target: SpHof1-3; assay: as above
In short: as §1

Binder	SPOT peptide array binding signal intensity
B1	1
B2	20.8

biological target: SpHse1; assay: as above
In short: as §1

Binder	SPOT peptide array binding signal intensity
B1	0.5
B2	2.5

biological target: SpLsb1; assay: as above
In short: as §1

Binder	SPOT peptide array binding signal intensity
B1	4.25
B2	83.8

biological target: SpLsb4; assay: as above
In short: as §1

Binder	SPOT peptide array binding signal intensity
B1	6420
B2	3550

biological target: SpMyo1; assay: as above
In short: as §1

Binder	SPOT peptide array binding signal intensity
B1	≤ 0
B2	926

biological target: SpNbp2; assay: as above
In short: as §1

Binder	SPOT peptide array binding signal intensity
B1	≤ 0
B2	≤ 0

biological target: SpPex13; assay: as above
In short: as §1

Binder	SPOT peptide array binding signal intensity
B1	0.5
B2	2

biological target: SpRvs167; assay: as above
In short: as §1

Binder	SPOT peptide array binding signal intensity
B1	2390
B2	1250

biological target: SpSla1-D1-D2; assay: as above
In short: as §1

Binder	SPOT peptide array binding signal intensity
B1	2
B2	≤ 0

biological target: SpSla1-D3; assay: as above
In short: as §1

Binder	SPOT peptide array binding signal intensity
B1	1
B2	≤ 0
